Results from PubChem BioAssay AID602350 (Broad Institute, 2012).
Measured potencies and affinities stand elsewhere.

Each compound was assayed against Protein disulfide-isomerase (Homo sapiens) (UniProt P07237) (assay: PDI inhibitors, insulin aggregation turbidity, dose response, biochemical, absorbance, cherry-picked samples (AID 602350;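 also: 0% = neutral controls and -100% = rutin hydrate positive control wells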)). Conditions: recombinant PDI insulin aggregation, absorbance 650 nm, 90 min; series mostly up to 19.5 µM; activity change, negative = inhibition: at the top concentration;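 active = absorbance falls by 30% or more versus neutral controls, with a potency fitted within twice the top valid dose; inconclusive = no clear call, values can overlap the other calls; inactive = change opposite to expected direction, plus the rest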.
Chain of Protein disulfide-isomerase (Homo sapiens) (P07237 whole entry, looked up): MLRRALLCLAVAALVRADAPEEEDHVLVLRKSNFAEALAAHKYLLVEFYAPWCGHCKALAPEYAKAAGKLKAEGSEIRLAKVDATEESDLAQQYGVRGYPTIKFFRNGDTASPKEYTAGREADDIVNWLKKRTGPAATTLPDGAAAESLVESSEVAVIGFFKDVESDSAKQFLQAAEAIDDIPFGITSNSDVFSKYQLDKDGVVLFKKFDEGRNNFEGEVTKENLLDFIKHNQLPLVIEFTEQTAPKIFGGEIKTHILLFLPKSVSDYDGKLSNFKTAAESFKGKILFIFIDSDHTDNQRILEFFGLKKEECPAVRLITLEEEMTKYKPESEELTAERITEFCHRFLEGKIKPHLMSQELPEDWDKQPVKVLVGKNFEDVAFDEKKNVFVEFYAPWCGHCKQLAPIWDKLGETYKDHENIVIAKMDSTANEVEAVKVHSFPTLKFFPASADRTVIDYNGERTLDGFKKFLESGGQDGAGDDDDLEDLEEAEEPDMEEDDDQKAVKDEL

Activity change, negative = inhibition, inactive:
COc1ccc(C2c3ccc(O)cc3Oc3ncn(Cc4ccco4)c(=N)c32)cc1OC (configuration not stated) -11.4%
COc1ccc(OC)c(CN2CCN(Cc3cc(=O)oc4cc(O)ccc34)CC2)c1 -24.5%
CCOc1ccccc1CN1CCNC(=O)C1CC(=O)NCc1nccn1CC (configuration not stated) -1.91%
CCOc1ccc(NC(=O)CCc2nnc3ccc(N4CCN(C)CC4)nn23)cc1 6.03%
CC(=O)Nc1cccc(NC(=O)CCc2ccccc2)c1 0.278%
CCCCNC(=O)CCn1c(=O)c2ccccc2n(CC(=O)Nc2ccccc2OCC)c1=O 13%
COc1ccc(/C(C)=N/NC(=O)CNC(=O)c2cccs2)cc1 30.1%
CC(=O)N(C)C1(c2nnnn2CCOC(=O)Nc2ccc(Cl)cc2)CCCCC1 -1.62%
CCOC(=O)C1(CCOc2ccccc2)CCN(Cc2ccccc2O)CC1 7.15%
Cc1ccc(C(=O)NCCN2C3=NC[C@H](Cc4ccc(O)cc4)N3C[C@H]2Cc2ccc(O)cc2)cc1Br -2.61%
C=CC[C@H](CC(=O)N(CCO)Cc1ccccc1)C(=O)N[C@H](COC(=O)[C@@H](CC=C)Cc1ccc(F)cc1)Cc1c[nH]c2ccccc12 11.1%
COc1ccccc1NS(=O)(=O)c1cccc(C(=O)NCC2(N3CCCCC3)CCCCC2)c1 10.1%
CC(=O)NC1(c2nnnn2CCOC(=O)Nc2ccc(Cl)cc2)CCCCC1 14.4%
C[C@@H](C(=O)NCc1ccccc1)N1C(=O)C2CC=CCC2C1=O (some centres not stated) -0.93%
Cc1cc(C)cc(OCC(=O)Nc2ccccc2C(=O)N2CCOCC2)c1 16%
CC1CCCN(c2cc3c(cc2[N+](=O)[O-])C(=O)N(c2ccccc2)C3=O)C1 (configuration not stated) 1.27%
Cc1cccc(C)c1NC(=O)CN1CCNCC1 12.2%
CCC(=O)Nc1ccc(-c2cc3ccccc3oc2=O)cc1 17% [at 6.8 µM]
Cc1ccc(C)c(N2CCN(S(=O)(=O)c3ccc4c(c3)OCCO4)CC2)c1 -6.5%
COCCN(CC(=O)Nc1ccccc1C(F)(F)F)C(=O)/C=C/c1cc(Cl)c2c(c1)OCCO2 11.7%
Cn1nccc1C(=O)Nc1ccc(S(=O)(=O)N2CCCC2)cc1 3.68%
Cc1c(O)ccc2c(CN3CCN(Cc4ccccc4)CC3)cc(=O)oc12 -11.4%
